Key:
Test in all cases: PBM binding z-score (relative to random genomic background probes); higher = stronger binding; sequences stand for … in GC…GCGATTGACAGCGTAGAATGAAGG
[1] = tested on: FXR:RXRa (NR concentration 270 nM, RXRa partner concentration 90 nM)
Method in brief: (§1)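 Ligand-free nuclear receptor dimers were applied to custom Agilent 4×180K protein-binding microarrays whose double-stranded probes carried direct-repeat seeds, single-nucleotide variants, half-site ablations and random human genomic background sequences in 34-nt variable regions. Incubation lasted 1 h. Binding z-scores were computed against the random background probes from regression-normalized fluorescence.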

[2] = tested on: LXRa:RXRa (NR concentration 270 nM, RXRa partner concentration 90 nM)
Method in brief: as §1

[3] = tested on: LXRa homodimer (NR concentration 270 nM)
Method in brief: as §1

[4] = tested on: LXRb:RXRa (NR concentration 270 nM, RXRa partner concentration 90 nM)
Method in brief: as §1

[5] = tested on: LXRb homodimer (NR concentration 270 nM)
Method in brief: as §1

[6] = tested on: PPARa:RXRa (NR concentration 270 nM, RXRa partner concentration 90 nM)
Method in brief: as §1

[7] = tested on: PPARg:RXRa (NR concentration 180 nM, RXRa partner concentration 90 nM)
Method in brief: as §1

[8] = tested on: PPARg:RXRa 270nM:90nM, anti-RXR (NR concentration 270 nM, RXRa partner concentration 90 nM)
Method in brief: as §1

[9] = tested on: PPARg:RXRa 30nM:10nM, anti-RXR (NR concentration 30 nM, RXRa partner concentration 10 nM)
Method in brief: as §1

[10] = tested on: PPARg:RXRa 90nM:30nM, anti-RXR (NR concentration 90 nM, RXRa partner concentration 30 nM)
Method in brief: as §1

[11] = tested on: PPARg:RXRa DBDmut IVT, anti-RXR (DBD mutation: RXRa K156A/R161A, NR concentration 270 nM, RXRa partner concentration 90 nM)
Method in brief: as §1

[12] = tested on: PPARg:RXRa IVT, anti-PPARg (NR concentration 270 nM, RXRa partner concentration 90 nM)
Method in brief: as §1

[13] = tested on: PPARg DBDmut:RXRa IVT, anti-PPARg (DBD mutation: PPARg1 K132A/R137A, NR concentration 270 nM, RXRa partner concentration 90 nM)
Method in brief: as §1

[14] = tested on: PPARg DBDmut IVT, anti-PPARg (DBD mutation: PPARg1 K132A/R137A, NR concentration 270 nM)
Method in brief: as §1

[15] = tested on: PPARg homodimer (NR concentration 180 nM)
Method in brief: as §1

[16] = tested on: PXR:RXRa (NR concentration 270 nM, RXRa partner concentration 90 nM)
Method in brief: as §1

[17] = tested on: PXR homodimer (NR concentration 270 nM)
Method in brief: as §1

[18] = tested on: RARa:RXR (NR concentration 270 nM, RXRa partner concentration 90 nM)
Method in brief: as §1

[19] = tested on: RARa homodimer (NR concentration 270 nM)
Method in brief: as §1

[20] = tested on: RARb:RXRa (NR concentration 270 nM, RXRa partner concentration 90 nM)
Method in brief: as §1

| Sequence | PBM binding z-score [1] | PBM binding z-score [2] | PBM binding z-score [3] | PBM binding z-score [4] | PBM binding z-score [5] | PBM binding z-score [6] | PBM binding z-score [7] | PBM binding z-score [8] | PBM binding z-score [9] | PBM binding z-score [10] | PBM binding z-score [11] | PBM binding z-score [12] | PBM binding z-score [13] | PBM binding z-score [14] | PBM binding z-score [15] | PBM binding z-score [16] | PBM binding z-score [17] | PBM binding z-score [18] | PBM binding z-score [19] | PBM binding z-score [20] |
| --- | --- | --- | --- | --- | --- | --- | --- | --- | --- | --- | --- | --- | --- | --- | --- | --- | --- | --- | --- | --- |
| CGAACTAGGTCATTGACAGGATAGTGAATAGTAA | 4.3 | 2.82 | 0.355 | 2.01 | -0.145 | 4.83 | 7.71 | 6.36 | 3.54 | 5.85 | 7.87 | 8.1 | 4.08 | 2.22 | 1.94 | 1.25 | 0.363 | 1.88 | 0.385 | 3.59 |
| CCTTACGGGCCACTCCAGGTTATAGCATCGGAGT | 0.501 | 3.23 | 0.439 | -0.116 | -0.752 | -0.00696 | 0.417 | -0.281 | -0.409 | -0.41 | 0.503 | 0.46 | -1.12 | -0.87 | 0.232 | 0.0123 | 0.0587 | 0.0279 | 0.0434 | 0.496 |
| CCAAGTTGGTCAAGGTCACACACGCTATAGGTAC | 4.98 | 4.1 | 1.98 | 3.73 | 0.363 | 4.23 | 3.48 | 4.02 | 1.45 | 3.14 | 2.97 | 3.8 | 0.633 | 0.94 | 3.54 | 4.6 | 4.77 | 4.56 | 1.99 | 4.27 |
| CATACAGGGTCAGCGAGGCCAGAGTAGGGACGGC | 5.13 | 3.36 | -0.392 | 2.27 | -0.0459 | 5 | 4.21 | 3.65 | 0.828 | 2.12 | 0.932 | 2.99 | 0.657 | 0.403 | 1.75 | 3.02 | 0.862 | 3.03 | 0.389 | 4.24 |
| CAAACTAGGGCACCGGAAGGTCAAAGTCCGCATG | 3.3 | 3.78 | 2.88 | 3.1 | -0.115 | 4.89 | 6.22 | 6.02 | 2.51 | 5.06 | 7.77 | 7.55 | 1.16 | 0.324 | 1.96 | 4.06 | 0.773 | 4.68 | 0.355 | 4.01 |
| AGTCAAAGTTCATCCAGGTAACGTAAGATATGCT | 6.4 | 6.22 | 5.22 | 3.62 | 1.6 | 4.82 | 6.19 | 6.44 | 3.61 | 5.54 | 0.286 | 3.48 | 1.21 | 1.23 | 2.63 | 5.26 | 8.19 | 3.69 | 1.34 | 4.83 |
| AGTCAAAGTTCATCTACGTAACGTAAGATATGCT | 6.79 | 6.21 | 5.33 | 3.97 | 1.6 | 4.77 | 6.55 | 6.3 | 3.58 | 5.65 | 0.41 | 2.74 | 1.46 | 1.88 | 2.94 | 4.96 | 4.87 | 3.51 | 1.69 | 4.85 |
| GGAACGAGGGCCAAGTTGATAGCATCTGTCGACG | -0.236 | -0.341 | -0.454 | -0.778 | -0.949 | 0.213 | 0.734 | 1.4 | 0.144 | 0.913 | 0.254 | -0.0508 | -1.09 | -0.973 | -0.0593 | -0.242 | -0.456 | -0.293 | -0.285 | 0.806 |
| CCTAGCAGGCCAAGCTGGGTCACTCAAGGCTTGA | 1.55 | 0.966 | -0.429 | 0.821 | -1.36 | 1.82 | -0.199 | 0.0206 | -0.847 | -0.107 | 1.17 | 0.818 | -0.82 | -1.65 | 0.234 | 0.605 | -0.579 | 1.29 | -0.984 | 1.7 |
| ATCTTTAGGTAAAGTTCAGTGAAAGATCGATAGA | 0.994 | 1.72 | 1.25 | 1.18 | 0.781 | 1.87 | 2.25 | 3.13 | 1.43 | 2.95 | 1.08 | 1.4 | 0.514 | 1.26 | 0.959 | 2.02 | 1.36 | 1.27 | 0.483 | 2.65 |
| CGAACTAGGTCAGATCAGGACAGTGAAGGATGAT | 2.96 | 0.93 | -0.182 | 0.466 | -0.387 | 3.07 | 5.57 | 4.64 | 1.82 | 3.82 | 7.59 | 7.23 | 0.934 | 0.164 | 1.18 | 1.83 | 0.129 | 1.19 | -0.0983 | 3.17 |
| TAGCCTAGGTCATTCAGTGGCCAGTATAGAAAGC | 4.21 | 3.55 | 0.592 | 2.39 | 0.554 | 3.44 | 1.95 | 2.24 | 0.522 | 1.51 | 1.37 | 2.7 | 0.204 | -0.521 | 1.28 | 1.66 | -0.355 | 2.22 | -0.566 | 3.65 |
| AATATTAGTTGAGACGAGGGCAACCGATAGGTTG | 0.383 | 0.45 | 0.595 | 0.306 | 0.174 | 0.507 | 0.897 | 0.51 | 0.0399 | 0.408 | 0.326 | 0.882 | 0.648 | 0.786 | 1.36 | 1.71 | 1.48 | 1.4 | 2.43 | 1.26 |
| TCTTGTAGTTCAACAGGAGGTTAAGAAAGATCGA | 1.51 | 2.8 | 1 | 1.78 | 0.269 | 2.44 | 0.0566 | 1.66 | 2.29 | 1.89 | 1.24 | 0.804 | 0.436 | -0.0772 | 1.16 | 3 | 0.574 | 2.75 | 0.938 | 2.56 |
| TCTATTAGTTGAAGGGCAACCGACGAGTCCGTTT | 0.607 | 1.21 | 0.32 | 0.682 | 0.453 | 0.751 | 0.154 | 2.11 | 3.61 | 2.69 | 2.35 | 0.776 | 1.09 | 0.986 | 1.26 | 1 | 1.32 | 0.605 | 0.801 | 1.61 |

— the supplement of paper PMC6555819
